Whole data set: some 16,000 sequences, median “Z-score” near -0.37, cut for the highest 2% near 3.2. The sample as a whole holds a higher share of the highest values than the screen did.
System: RBM10 RRM1-ZnF (GST-tagged construct)
Assay: RNAcompete 7-mer binding Z-score; higher = stronger binding preference
Procedure: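 RNAcompete: 20 pmol GST-tagged RBM10 RNA-binding constructs were incubated with a designed RNA pool of about 241,000 sequences up to 41 nt (1.5 nmol) on glutathione beads for 30 min at 4 °C and washed. Bound RNAs were identified by microarray hybridisation. Each RNA 7-mer is scored by a one-sided Z-score of its enrichment, computed over probes that contain the 7-mer within longer pool sequences.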

| Sequence | RNAcompete 7-mer binding Z-score |
| --- | --- |
| AUCGGGU | 1.7 |
| UGCGGGA | 1.87 |
| GAAGGCA | 1.7 |
| GUGGGCC | 1.46 |
| UGGCUAG | 0.391 |
| AGGAGGG | 3.53 |
| GCCCGCC | -0.132 |
| AAGGGGU | 4.48 |
| GUUGGAA | 1.84 |
| GCGUGGG | 3.53 |
| GGUUGAG | 3.3 |
| AAGGUAA | 2.97 |
| GACUAAC | -0.626 |
| CAACGAU | -0.409 |
| AGUAGGU | 1.68 |
| CAGGUAG | 2.32 |
| GGGGAGU | 2.84 |
| GGGGGCA | 2.92 |
| UGGAGGA | 2.87 |
| UUGUUAC | -0.373 |
| UGAAUGG | 2.5 |
| GGUAUGA | 2.19 |
| GAGUUAA | 0.29 |
| AUGGGCU | 1.6 |

| Sequence | RNAcompete 7-mer binding Z-score |
| --- | --- |
| GCGCCCC | -0.0934 |
| AAAUUCA | -0.668 |
| AUGUGGA | 2.27 |
| UCGUGGG | 2.53 |
| AUCGGUG | 0.894 |
| GAUGGGC | 2.15 |
| ACCAGGA | 0.823 |
| UUGCCGU | -0.659 |
| UUGGUGG | 2.48 |
| CAUAACA | -0.444 |
| GGGGUUU | 3.16 |
| GAGGGUA | 3.95 |
| UAGGGUG | 4.81 |
| GUGGGAG | 4.08 |
| GCGUAGG | 1.78 |
| CUGGGUG | 1.83 |
| GUUAGGU | 1.86 |
| GAGGGGA | 3.62 |
| AGUGGGA | 4.13 |
| GAGGUGA | 2.56 |
| CGGGGAA | 2.71 |
| UGUACAU | -0.422 |
| GCGUCAC | -0.0252 |
| AUAAGGU | 1.72 |

| Sequence | RNAcompete 7-mer binding Z-score |
| --- | --- |
| AGGGGGA | 2.47 |
| GGUGGGU | 3.78 |
| GUCCGGA | 0.0625 |
| GUGGAAA | 2.63 |
| AUCGGCC | -0.62 |
| AGAGAAG | 1.63 |
| AUGGACG | 2.69 |
| UCCGAUG | -0.464 |
| AACUCUA | -0.854 |
| UAACUAU | -0.617 |
| UAGAACU | -0.155 |
| AUGGGUA | 3.54 |
| AGUGGAC | 1.34 |
| AGUGGUA | 2.01 |
| CGCAUAC | -0.61 |
| AUCACAU | -0.457 |
| UGCCUCC | -0.506 |
| UAUGUGA | 0.118 |
| CGGUGGG | 3.2 |
| AAUGCCC | -0.613 |
| UCAGCGG | 0.309 |
| AUGUAAG | 0.397 |
| AUACAAU | -0.539 |
| CUGGGUU | 1.53 |

| Sequence | RNAcompete 7-mer binding Z-score |
| --- | --- |
| CAGGAAA | 0.94 |
| CGGGUGC | 1.85 |
| GUGUUUA | 0.27 |
| UCACUUC | -0.824 |
| GAAGGAC | 2.33 |
| GUGGCGG | 3.26 |
| CAUGGGU | 2.24 |
| ACCGUAU | -0.746 |
| GCACCCU | -0.496 |
| UGAGCGG | 2.38 |
| GUUUGGA | 1.36 |
| GUAGGAG | 3.43 |
| AGAUGUG | 0.936 |
| GAAGUUA | 0.309 |
| UUGAGGC | 0.115 |
| AUGGGAU | 3.45 |
| GGAUGAA | 2.16 |
| GGGGAAA | 3.19 |
| UGGGGUU | 3.29 |
| CAAAGGU | 1.15 |
| AAACCUC | -0.802 |
| GCGGUGU | 1.1 |
| AAGGAUA | 2.99 |
| GAGGGCU | 1.3 |

| Sequence | RNAcompete 7-mer binding Z-score |
| --- | --- |
| UUGGUUC | -0.344 |
| AGCAACA | -0.158 |
| GGCGGGG | 3.96 |
| GGAUUGG | 3.79 |
| GCAGGGC | 1.35 |
| CGGGAAA | 2.41 |
| CAAGGGG | 2.79 |
| GGGCGGU | 2.28 |
| UAUGGCA | 0.413 |
| GGGUAGA | 3.74 |
| UUUCUUA | -0.727 |
| GAAGGGC | 2.98 |
| UGGUGAG | 2.98 |
| CGCGUGC | -0.223 |
| GGGUGUG | 3.76 |
| UGUGGUU | 1.84 |
| GGAGUGG | 4.84 |
| UGUAGAG | 0.923 |
| GGAGAGA | 1.46 |
| AUGGGAA | 3.97 |
| CCAAGAC | -0.646 |
| UUUCGUC | -0.811 |
| GGUAGUG | 2.47 |
| UUACGCA | -0.584 |

| Sequence | RNAcompete 7-mer binding Z-score |
| --- | --- |
| ACAGCGA | -0.0674 |
| AGGGAUA | 4.2 |
| UAAAUAU | -0.425 |
| ACUCGGG | 0.667 |
| AGUAGGC | 0.975 |
| AGGGUUG | 3.8 |
| UGGGCAG | 2 |
| UAGGGGA | 3.71 |
| GGGGUAG | 4.61 |
| CAGGUGA | 1.49 |
| CAAGGAG | 2.17 |
| AUCUAAA | -0.451 |
| UAGGGAC | 1.79 |
| GGUGGUU | 2.61 |
| AUGGACA | 1.95 |
| ACUACUG | -0.428 |
| AGAUAUC | -0.688 |
| GGAUAGG | 4.11 |
| CGGGUAG | 2.18 |
| GAGAUGU | 0.361 |
| UGACCAC | -0.49 |
| GCUAACA | -0.399 |
| UCCCUUU | -0.912 |
| AGCAUAA | -0.292 |

| Sequence | RNAcompete 7-mer binding Z-score |
| --- | --- |
| GGAACGG | 4.07 |
| GGGAAGA | 3.86 |
| UGUGGGG | 3.96 |
| CGUGCGG | 1.09 |
| CGGUUAG | 0.881 |
| UCGGGAG | 1.12 |
| ACAUCGA | -0.48 |
| AGAUAGG | 2.44 |
| GCAUGGC | 0.176 |
| GAAGUGG | 3.46 |
| UUUUAUC | -0.873 |
| AGGGAUC | 1.02 |
| CUGGGGG | 2.28 |
| AGGCGCA | 0.0528 |
| AGAUGAG | 1.43 |
| GGACUAU | 0.000789 |
| AUCUACA | -0.568 |
| ACGCCGC | -0.633 |
| AGGGUAG | 3.72 |
| CGGGUGA | 2.66 |
| AGUGGAA | 3.24 |
| UGACCCC | -0.246 |
| CAUCAAG | -0.47 |
| UGGGAGC | 2.86 |

| Sequence | RNAcompete 7-mer binding Z-score |
| --- | --- |
| UUGGGGU | 3.27 |
| CUAGGGU | 2.25 |
| GGUUUGG | 3.62 |
| GGGUUAC | 2.16 |
| AUGCGUU | -0.405 |
| GUAGACC | 0.00729 |
| UCACUUA | -0.724 |
| CCUCCUC | -0.542 |
| AAAAGCG | 0.378 |
| UCUAUAC | -0.821 |
| UAUACGU | -0.357 |
| GAUAGGG | 4.05 |
| UUUCGUA | -0.779 |
| AGAUGAU | 0.287 |
| GCGGGAA | 2.66 |
| GCGAAAA | 0.0528 |
| GUGAGGA | 2.69 |
| UAUAUAA | -0.519 |

Source: the supplement of paper PMC5499739
